HCMV inh – human cytomegalovirus inhibition; activity change, negative = inhibition, % at 57.5 µM; HFF cells, HCMV-luciferase reporter, 72 h; hits give low values; 410,000 tested, 4.5% active; in the data active = activity change below about -60%; inconclusive = no clear call, values can overlap the other calls; inactive = above about -39%
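After 16 h attachment at 37C, HFF cells received test compound and HCMV-luciferase (1 PFU/cell); reporter luminescence read 72 h later, data normalized against buffer-only and known inhibitor Salinomycin.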
Lassa entry inh – blocks Lassa virus binding to or entry into cells; Lassa virus pseudotype entry inhibition, cell reporter; Potency, µM (top dose mostly 37.9 µM), inactives show at the top dose activity change, negative = inhibition, usual class: inhibitors; 300,000 tested, 1.2% active; calls by dose curve; tested in HEK293 cells; also: potency is read from the fitted curve at half-maximal effect; nearly all actives have a fitted effect of over 50% in size
Marburg entry inh – Marburg virus entry inhibition; 300,000 tested, 1.8% active; AID 540276; Potency, µM (series often up to 37.8 µM), for inactives: top-dose activity change, negative = inhibition, usual class: inhibitors; Marburg virus pseudotyped entry inhibition, cell reporter; calls by dose curve; tested in HEK293 cells; also: potency is read from the fitted curve at half-maximal effect
FMDV antiviral – blocks foot and mouth disease virus; Potency, µM (series often up to 57.9 µM), for the others: top-dose activity change, negative = inhibition, actives largely listed as inhibitors; 410,000 tested, 1.2% active; AID 1159524; FMDV antiviral cell-based qHTS; calls by dose curve; tested in HEK293T cells; also: read-out not given here; potency is read from the fitted curve at half-maximal effect; nearly all actives have a fitted effect of over 45% in size
Numbers without * were called inactive; ? = inconclusive; · = not tested or not shown; [ ] = another dose, or the depositor's remark. Hits are enriched below; roughly 6.2% of the tested compounds scored in any of these assays. % is scaled to controls: 0 for no effect and ±100 for the full control effect.

SMILES | HCMV inh | Lassa entry inh | Marburg entry inh | FMDV antiviral
Cc1cc(C(C)(C)C)c(O)c(C)c1CC1=NCCN1 | -11 | -33% | 16µM* | -1%
COc1ccc(NC(=S)NNc2ccc([N+](=O)[O-])cc2S(=O)(=O)Nc2ccc(C)cc2C)cc1 | -66* | ? | ? | -13%
C/C(N)=C(/C#N)C(=O)CSc1nnc(SCc2ccc(Cl)cc2)s1 | -64* | ? | ? | ?
Cc1ccccc1CNC(=O)Cn1ncn2nc(-c3cccs3)cc2c1=O | 15 | 7%[46.1 µM] | ? | -16%
CSc1nc(N)nc(SCC(=O)OC(C)C)c1C#N | -108* | -3% | 13% | -19%
CCCCN1CCc2nc(N3CCN(c4ncccn4)CC3)ncc2C1 | 16 | -14%[46.1 µM] | · | 0%
CC(C)c1ccc(NC(=O)c2cc(S(=O)(=O)NC3CCCCC3)ccc2F)cc1 | ? | ? | · | 14%
O=C1c2cccc3c([N+](=O)[O-])ccc(c23)C(=O)N1c1nccs1 | -95* | ? | ? | 35µM*
COc1ccc(-n2cc(-c3ccc(OC(F)F)cc3)[n+]3c2CCCCC3)cc1 | -85* | · | · | ?
COC(=O)c1c(OCc2ccccn2)cc(=O)n2c1CCN(Cc1ccc3c(c1)CCCN3C)CC2 | · | · | · | -18%
Cc1cc(C)nc(SCc2ccc(C(=O)N/N=C/c3ccc(C(=O)O)cc3)cc2)n1 | 16 | 9% | 8%[46.1 µM] | -4%
COc1cc(N/N=C(\C)c2ccc(N)cc2)nc(-c2ccccc2)n1 | 41 | · | · | 17%
Clc1cccc(N2CCNCC2)c1Cl | 26 | 7% | ? | -25%
Cc1ccc(Oc2cccc3c2S(=O)(=O)N([C@H](C)c2ccccc2)C[C@@H](COCc2ccccc2)O3)cc1 | -78* | · | · | ·
Cc1ccc(/C=N/NC(=O)CSc2nnc(-c3ccccc3)n2-c2ccc(Cl)cc2)o1 | -84* | -9% | -2% | -14%
CCN(CC)C(=O)c1oc2ccc(S(=O)(=O)N3CC(C)CC(C)C3)cc2c1C (stereo not given) | -88* | ? | ? | -28%
COc1ccc(CCNC(=O)c2ccc(CNS(=O)(=O)c3cc(C)ccc3C)cc2)cc1OC | ? | ? | 10µM* | 20µM*
CCc1nc(N)nc(N)c1-c1ccc(Cl)c([N+](=O)[O-])c1 | -99* | ? | ? | ?
O=C(Nc1c(C(=O)Nc2ccc(F)cc2)oc2ccccc12)c1ccccc1F | -2 | -3%[46.1 µM] | 7%[46.1 µM] | -10%
CN1OC(C)(CC(=O)Nc2ccccc2)N=C1c1ccccc1 (stereo not given) | -27 | · | · | ·
COc1cccc(CNC(=O)c2c(OC)cc(=O)n3c2CCN(C(=O)c2cc(C)ccc2C)CC3)c1 | · | · | · | 18%
Cc1[nH]n(-c2cccc3ccccc23)c(=O)c1/C=N/NC(=O)c1cccc([N+](=O)[O-])c1 | -101* | -10% | ? | -24%
O=C(Nc1ccc(Br)cc1)c1cccc(N2C(=O)C3C4CCC(C4)C3C2=O)c1 (stereo not given) | -81* | ? | ? | 40µM*
Cc1ccc(Cl)cc1N1CCN(CCCNc2ncnc3onc(-c4ccc(Cl)cc4)c23)CC1 | 4 | -1%[46.1 µM] | ? | -22%
Cc1cc(-c2ccccc2)nc2cc(C(=O)Nc3ccc(Cl)c(Cl)c3)nn12 | -11 | 9%[46.1 µM] | · | ?
SMILES | HCMV inh | Lassa entry inh | Marburg entry inh | FMDV antiviral
C=CCn1c(C)cc(C(=O)CN2C(=O)c3ccccc3S2(=O)=O)c1C | · | ? | ? | 40µM*
N#CCCn1c(=O)c(-c2ccccc2)nc2cnc(N3CCNCC3)nc21 | · | · | · | -11%
Cc1ccc(NC(=O)c2ccc(C)c(S(=O)(=O)N3CCCCC3)c2)nc1 | -26 | -10% | ? | -24%
CC(=O)N1CCN(c2nc3cc(C)ccc3cc2CN(C(=O)c2cccc3ccccc23)C2CC2)CC1 | · | · | · | 2%
OC(CNCCc1ccc(C(F)(F)F)cc1)COc1ccc2ccccc2c1 (stereo not given) | -34 | 16µM* | ? | -22%
COC(=O)c1ccc(C(=O)NCC2Cc3cc(F)cc(-c4cncnc4)c3O2)cc1 (stereo not given) | · | · | · | 1%
Cn1nc([N+](=O)[O-])nc1Sc1nnc(-c2ccccc2)o1 | -90* | -27% | ? | 22µM*
CCC(C(=O)Nc1ccccc1C(=O)OC)n1nc(C)c2c(C)n(-c3ccc(C)cc3)nc2c1=O (stereo not given) | -94* | ? | · | -10%
C(=N\Nc1nc2ccccc2[nH]1)/c1ccccc1 | 52 | -1% | -2% | 16%
C#C[C@]1(O)CC[C@H]2[C@@H]3CCC4=CC(=O)CC[C@]4(C)[C@H]3CC[C@@]21C | 68 | 2% | -1% | -5%
CC(=O)N1CC(C)Sc2ccc(S(=O)(=O)NCCc3ccc(C)cc3)cc21 (stereo not given) | ? | · | · | -14%
Cn1c(-c2ccc(F)cc2)cnc1NCc1ccccc1 | -1 | 9% | 23µM* | 6%
COc1ccc(NS(=O)(=O)c2cccc(NC(=O)c3ccc(Cl)nc3)c2)cc1 | -89* | 5µM* | ? | 32µM*
COc1ccccc1OCC(=O)OC/C(O)=C(\C#N)c1nc2ccccc2[nH]1 | -99* | · | · | 2%
Cn1c(-c2cccnc2)cc2cnc(Nc3ccc4c(c3)OCCO4)cc21 | 43 | · | · | ·
S=c1[nH]nc(-c2ccncc2)n1/N=C/C(Cl)=C\c1ccccc1 | -87* | · | · | -11%
Nc1ccn(C2CSC(CO)O2)c(=O)n1 (stereo not given) | -21 | · | · | ·
Cc1ccc(C2=Nc3ccccc3N(CC(=O)NCc3ccccc3Cl)C(=O)C2)cc1C | 86 | ? | · | 32%
O=C1/C(=C/c2ccc([N+](=O)[O-])cc2)Oc2cc(O)ccc21 | -89* | ? | ? | 21%
N#Cc1cc(-c2ccc(Cl)cc2)cn(Cc2c(Cl)cccc2Cl)c1=O | -89* | -3% | -1% | -9%
C#CCN(C[C@@H]1[C@@H](OC(=O)NCc2ccco2)[C@@H](OC(=O)NCc2ccco2)Cn2c(=O)ccc(=O)n21)S(=O)(=O)c1ccc(C)cc1 | -101* | · | · | 6.3µM*
O=C(COc1ccccc1)c1cn(Cc2ccccc2)c2ccccc12 | -63* | 4% | ? | -14%
C(=C\c1ccccc1)/CN1CCN(c2ncnc3c2oc2ccccc23)CC1 | -73* | -16% | ? | 20µM*
COc1ccc(S(=O)(=O)N2CCN(Cc3nc4ccc(C)cc4o3)CC2)cc1 | 6 | ? | · | -13%
O=C1C[C@H](c2ccccc2)n2nc(N3C(=O)c4ccccc4C3=O)nc2N1 | · | · | 3% | ·
